In PubChem BioAssay (NCI):
Where “and” joins values, the source holds several entries; their conditions need not be identical. Equal entries are not always repeated. Compounds without any hit were thinned out: in the full panel of roughly 83,000, 20% have a hit.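 Method: cells in 96-well plates; compound added at one concentration; 48 h incubation; percent growth measured; values under 10 scored active.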 Calls of active or inactive are those of the source.

What was measured:
Assay in all cases: NCI-60 one-dose screen, 48 h (100 = growth as untreated, 0 = no growth, -100 = all killed)
Conditions in all cases: 10 µM unless noted
NCI-H23 lung = test system: NCI-H23 lung
NCI-H226 lung = test system: NCI-H226 lung
NCI-H322M lung = test system: NCI-H322M lung
HOP-62 NSCLC = test system: HOP-62 NSCLC
NCI-H460 lung = test system: NCI-H460 lung
HOP-92 NSCLC = test system: HOP-92 NSCLC
A549/ATCC NSCLC = test system: A549/ATCC NSCLC
786-0 renal = test system: 786-0 renal
COLO 205 colon = test system: COLO 205 colon
NCI-H522 lung = test system: NCI-H522 lung

| Compound | growth (NCI-H23 lung) | growth (NCI-H226 lung) | growth (NCI-H322M lung) | growth (HOP-62 NSCLC) | growth (NCI-H460 lung) | growth (HOP-92 NSCLC) | growth (A549/ATCC NSCLC) | growth (786-0 renal) | growth (COLO 205 colon) | growth (NCI-H522 lung) |
| --- | --- | --- | --- | --- | --- | --- | --- | --- | --- | --- |
| CN(C)c1ccc(N=Nc2cccc3ccccc23)cc1 | 84.3% (inactive) | 63.5% (inactive) | 94.4% (inactive) | 85.7% (inactive) | 92.7% (inactive) | 74% (inactive) | 89.8% (inactive) | 100% (inactive) | 87.2% (inactive) |  |
| CN=C(N)N/N=C(\C)c1ccc2c(c1)Cc1cc(/C(C)=N/NC(N)=NC)ccc1-2 | -56.6% (active) | -61.2% (active) | -1.93% (active) | -82.7% (active) | -69.9% (active) | 13.5% (inactive) | -17.6% (active) | -49.7% (active) | -67.1% (active) | -35% (active) |
| NC1=CC(=O)c2ccccc2C1=O | 40.2% (inactive) | 91.7% (inactive) | 97% (inactive) | 80.9% (inactive) | 89.8% (inactive) | 91.4% (inactive) | 75.9% (inactive) | 105% (inactive) | 104% (inactive) |  |
| Nc1nc(N)c2nc(CNc3ccc(C(=O)NC(CCC(=O)O)C(=O)O)cc3)cnc2n1 (stereo unspecified) | 24.8% (inactive) and 22.4% (inactive) | 60.5% (inactive) and 52% (inactive) | 51.2% (inactive) and 50.8% (inactive) | 39.1% (inactive) and 11.7% (inactive) | 15.2% (inactive) and 12.2% (inactive) | 69.9% (inactive) and 43.7% (inactive) | 28.7% (inactive) and 36.9% (inactive) | 13.9% (inactive) and 8.47% (active) | 56.1% (inactive) and 32.8% (inactive) |  |
| O=C1C=CC(=O)N1C1c2ccccc2-c2ccccc21 | 98.1% (inactive) | 95.6% (inactive) | 94.6% (inactive) | 96.3% (inactive) | 96.5% (inactive) | 67.5% (inactive) | 91.4% (inactive) | 75.2% (inactive) | 20% (inactive) |  |
| COc1cc(/C=C(/C)C[N+](=O)[O-])ccc1O | 98.3% (inactive) | 104% (inactive) | 92.5% (inactive) | 103% (inactive) | 106% (inactive) | 98.4% (inactive) | 85.9% (inactive) | 99.5% (inactive) | 86.8% (inactive) |  |
| CCCCCC(CCCCC)C(=O)O | 114% (inactive) | 112% (inactive) | 103% (inactive) |  | 116% (inactive) | 78.8% (inactive) | 102% (inactive) | 107% (inactive) | 102% (inactive) | 88.8% (inactive) |
| COc1ccc2nc3cc(Cl)ccc3c(NCCNc3c4ccc(Cl)cc4nc4ccc(OC)cc34)c2c1 | -73% (active) | -54.7% (active) | -86.6% (active) |  | -68.7% (active) | -72.7% (active) | -74.5% (active) | -88% (active) | -74.9% (active) | -90.7% (active) |
| COc1cc(/C=C/C(C)=O)ccc1O | 96.6% (inactive) and 94.1% (inactive) | 95.3% (inactive) and 111% (inactive) | 88.4% (inactive) and 115% (inactive) | 94.2% (inactive) and 111% (inactive) | 102% (inactive) and 110% (inactive) | 73.3% (inactive) | 98.1% (inactive) and 100% (inactive) | 121% (inactive) and 114% (inactive) | 97.5% (inactive) and 120% (inactive) |  |
| O=C1c2ccccc2C(=O)c2sc(Nc3ccc(Cl)cc3)nc21 | -53.2% (active) | 1.07% (active) | 78% (inactive) | 55.4% (inactive) | 87.7% (inactive) | 59.1% (inactive) | 71.8% (inactive) | 60.9% (inactive) | 82.9% (inactive) |  |
| Cc1ccc(NS(=O)(=O)c2ccc(C)cc2)cc1 | 100% (inactive) and 98.2% (inactive) | 95.9% (inactive) and 88.6% (inactive) | 102% (inactive) and 91.5% (inactive) |  | 107% (inactive) and 106% (inactive) | 100% (inactive) and 96.7% (inactive) | 88.1% (inactive) and 107% (inactive) | 100% (inactive) and 99.3% (inactive) | 111% (inactive) and 103% (inactive) | 97.9% (inactive) and 77.9% (inactive) |
| CC(C)(C)CC(C)(C)c1ccc(OCCSC(=N)N)cc1 | 60.7% (inactive) | 71.8% (inactive) | 71.6% (inactive) | 98.4% (inactive) | 35% (inactive) | 17.7% (inactive) | 77.2% (inactive) | 28.2% (inactive) | -76.9% (active) |  |
| O=C1c2ccccc2C(=O)N1c1ccccc1 | 106% (inactive) | 101% (inactive) | 99.1% (inactive) |  | 104% (inactive) | 104% (inactive) | 90.7% (inactive) | 105% (inactive) | 106% (inactive) | 90.9% (inactive) |
| Cn1c2ccccc2c2nnc(N/N=C/c3ccccn3)nc21 | 19.3% (inactive) | 5.03% (active) | 11.8% (inactive) | 4.96% (active) | -11.5% (active) | 14.5% (inactive) | 21.1% (inactive) | -21.6% (active) | -8.79% (active) |  |
| Cc1ccnc(NC(c2ccccc2)c2ccc3cccnc3c2O)c1 (stereo unspecified) | 47.8% (inactive) | 57.8% (inactive) | 38.4% (inactive) | 54.1% (inactive) | 5.96% (active) | 67.8% (inactive) | 39% (inactive) | 34.1% (inactive) | 36.8% (inactive) | 7.12% (active) |
| CCCCCCCCCCCCCCNCc1ccccc1 | 75.7% (inactive) | 60.1% (inactive) | 106% (inactive) | 94.1% (inactive) | 77.4% (inactive) | 48.8% (inactive) | 108% (inactive) | 67.8% (inactive) | -40.9% (active) |  |
| NC(=S)N/N=C/c1ccc(Cl)s1 | 106% (inactive) | 97.4% (inactive) | 101% (inactive) | 109% (inactive) | 101% (inactive) | 97.5% (inactive) | 106% (inactive) | 105% (inactive) | 105% (inactive) |  |
| O=C(Nc1ccccc1)c1cc(Cl)ccc1O | 53% (inactive) | 74% (inactive) | 83.1% (inactive) | 63.5% (inactive) | 37.4% (inactive) | 14.5% (inactive) | 33.7% (inactive) | 59.7% (inactive) | 109% (inactive) |  |
| CC1SC(=S)N(c2ccc(Cl)cc2)C1=O (stereo unspecified) | 104% (inactive) and 92.2% (inactive) | 92.9% (inactive) and 97.2% (inactive) | 89.5% (inactive) and 89.8% (inactive) | 92.4% (inactive) and 92.7% (inactive) | 100% (inactive) and 108% (inactive) | 77.6% (inactive) | 93.8% (inactive) and 95.7% (inactive) | 91.5% (inactive) and 93.1% (inactive) | 124% (inactive) and 107% (inactive) |  |
| CCCCCCC(C)c1ccccc1O (stereo unspecified) (tested in a mixture with another compound) | 90.2% (inactive) | 109% (inactive) | 117% (inactive) | 99% (inactive) | 101% (inactive) | 69.1% (inactive) | 100% (inactive) |  | 108% (inactive) |  |
| O=C(Oc1cccc2cccnc12)c1ccccc1 | 94.3% (inactive) and 103% (inactive) | 110% (inactive) and 102% (inactive) | 107% (inactive) and 117% (inactive) | 98.8% (inactive) and 106% (inactive) | 87.1% (inactive) and 109% (inactive) | 91% (inactive) and 110% (inactive) | 100% (inactive) and 103% (inactive) | 100% (inactive) and 107% (inactive) | 84.8% (inactive) and 106% (inactive) |  |
| CC1OC(OC2C(OC3CCC4(C)C(CCC5(C)C4CC=C4C6CC(C)(C)CCC6(CO)C(O)CC45C)C3(C)C)OC(C(=O)O)C(OC3OC(COC4OC(CO)C(O)C(O)C4O)C(O)C(O)C3O)C2O)C(O)C(O)C1O (stereo unspecified) | -82.1% (active) | -63.6% (active) | -96.2% (active) |  | 15.4% (inactive) | -38.7% (active) | -70.1% (active) | -91.9% (active) | -86% (active) | -64.9% (active) |
| CC(C)(C)c1ccc(O)c(C2CCCCC2)c1 | 98% (inactive) | 104% (inactive) | 105% (inactive) | 107% (inactive) | 107% (inactive) | 96.6% (inactive) | 95.9% (inactive) | 99.8% (inactive) | 103% (inactive) |  |
| O=C1C2=C(Nc3cc([N+](=O)[O-])ccc3N2)OC1c1c2ccccc2cc2ccccc12 (stereo unspecified) | 51.7% (inactive) | 82.9% (inactive) | 71.8% (inactive) | 88% (inactive) | 46% (inactive) | 44.1% (inactive) | 71.1% (inactive) | 48.3% (inactive) | 118% (inactive) |  |
| CCCCCCCCCCCCCCCC[N+](C)(CCO)Cc1cnc[nH]1 (stereo unspecified) | -3.12% (active) | -4.89% (active) | 20.3% (inactive) | -64.2% (active) | -93.3% (active) | -55.8% (active) | -36.1% (active) | -40.1% (active) | -100% (active) |  |
